PubChem BioAssay
“And” between values parts separate entries of the source, which are not always exact repeats. Equal entries are not always repeated. A number with no mark means an inactive call. No rule for the calls is given here.

Tested on: Botulinum neurotoxin type F light chain protease (Clostridium botulinum)
Assay: Botulinum neurotoxin type F light chain protease inhibition, multiplex microsphere flow cytometry, validation set (AID 588459)
Settings: multiplex microsphere protease substrate cleavage assay, at 10 µM, active compounds read high

| Compound | inhibition |
| --- | --- |
| CCN(CC)CC(=O)Nc1c(C)cccc1C | 2.8% and -0.5% |
| Cc1cc(OC(C(=O)O)c2ccccc2)c2c(C)c(Cc3ccccc3)c(=O)oc2c1 (stereo not drawn) | 2% |
| CN1CCCC(OC(=O)c2ccc3c(c2)OCCO3)C1 (stereo not drawn) | 1% |
| c1cc(-c2ccncc2)ccn1 | 0.7% |
| CCn1ccnc1CN(C)Cc1cn(-c2cccc(C)c2)nc1-c1cccc(F)c1 | 0.6% |
| CCCCCCCCNC(C)C(O)c1ccc(SC(C)C)cc1 (stereo not drawn) | -4.9% |
| CCC(=O)Oc1ccc(C(=O)Nc2ccc([N+](=O)[O-])cc2)cc1 | 2.3% |
| Cc1ccc2[nH]c3c(=O)n(CCCN4CCN(C)CC4)cnc3c2c1 | 7.8% |
| CCN(CC)CC#CCOC(=O)C(O)(c1ccccc1)C1CCCCC1 (stereo not drawn) | -1.7% |
| CN(C)c1nc(N(C)C)nc(N(C)C)n1 | 6.4% |
| Nc1cccc2nc3ccccc3cc12 | 4% |
| CN1CCN2c3ccccc3Cc3ccccc3C2C1 (stereo not drawn) | 0.3% |
| CC1(C)CC(=O)C(C(=O)CCCCC(=O)C2C(=O)CC(C)(C)CC2=O)C(=O)C1 | 1.2% |
| O=C1CCCN1CCCn1cnc2c([nH]c3ccc(F)cc32)c1=O | 0% |
| CC(=O)[C@H]1CC[C@H]2[C@@H]3CCC4=CC(=O)CC[C@]4(C)[C@H]3[C@H](O)C[C@]12C | -0.3% |
| CCOc1ccc(C(NC(C)=O)c2ccc(OC)c(OC)c2)cc1 (stereo not drawn) | -2.9% |
| CCC1(c2ccccc2)C(=O)NCNC1=O | 0% |
| Cc1c(Cc2ccccc2)c(=O)oc2c(CN(C)C)c(O)c(Cl)cc12 | 0% |
| COC(=O)C1=NN(C(=O)c2cccc(Br)c2)C(O)(c2ccc(Cl)cc2)C1 (stereo not drawn) | 3.1% |
| Cc1ccc(/C(=C\CN2CCCC2)c2ccccn2)cc1 | -2% |

| Compound | inhibition |
| --- | --- |
| CC1(C)S[C@@H]2[C@H](NC(=O)Cc3ccccc3)C(=O)N2[C@H]1C(=O)O | 4.2% |
| O=C(O)c1cc2cc(F)ccc2[nH]1 | 5% |
| CN(C(=O)C(Cl)Cl)c1ccc(OC(=O)c2ccco2)cc1 | 1.7% |
| CC(N=C(NC#N)Nc1ccncc1)C(C)(C)C (stereo not drawn) | 0.4% |
| CC(=O)Nc1ccc(S(=O)(=O)c2ccc(N)cc2)cc1 | -3.7% |
| COc1ccccc1OCC(=O)O | 1% |
| CNCCC(Oc1ccc(C(F)(F)F)cc1)c1ccccc1 (stereo not drawn) | -3.3% |
| Nc1ncnc2c1ncn2C1OC(CO)C(O)C1O (stereo not drawn) | 14.6% |
| C#C[C@]1(O)CC[C@H]2[C@@H]3CCC4=CC(=O)CC[C@@H]4[C@H]3CC[C@@]21CC | -0.6% |
| COc1cccc(NC(=O)C2CC(=O)OC23CCOC(C)(C)C3)c1 (stereo not drawn) | -5.5% |
| CCOc1ccc(N2C(=O)CC(NCCNc3ccc([N+](=O)[O-])cn3)C2=O)cc1 (stereo not drawn) | 0.9% |
| C=CCc1ccc(OCC(O)COc2ccc(CC=C)cc2OC)c(OC)c1 | 5.2% |
| C/C(NC(=O)c1cccs1)=C1\C(=O)C[C@@H]2[C@H]1C2(C)C | 3% |
| N=c1c[n+](N2CCOCC2)[n-]o1 | -6.3% |
| COc1cc2c(cc1OC)-c1cc(OCc3ccccc3Cl)nc(=O)n1CC2 | -0.4% |
| CNC[C@H](O)c1cccc(O)c1 | 1.5% |
| O=C(CN1C(=O)c2ccccc2C1=O)Nc1cccc([N+](=O)[O-])c1 | -5.7% |
| CC1(C)CC(=O)c2cn3c(nc2C1)nc1ccccc13 | 1% |
| COc1cc2c(cc1OC)C(c1cc(OC)c(OC)c(OC)c1)NCC2 (stereo not drawn) | 2.3% |

Molecular target: Botulinum neurotoxin type A (Clostridium botulinum) (UniProt P0DPI0)
Sequence (P0DPI0 whole entry, looked up): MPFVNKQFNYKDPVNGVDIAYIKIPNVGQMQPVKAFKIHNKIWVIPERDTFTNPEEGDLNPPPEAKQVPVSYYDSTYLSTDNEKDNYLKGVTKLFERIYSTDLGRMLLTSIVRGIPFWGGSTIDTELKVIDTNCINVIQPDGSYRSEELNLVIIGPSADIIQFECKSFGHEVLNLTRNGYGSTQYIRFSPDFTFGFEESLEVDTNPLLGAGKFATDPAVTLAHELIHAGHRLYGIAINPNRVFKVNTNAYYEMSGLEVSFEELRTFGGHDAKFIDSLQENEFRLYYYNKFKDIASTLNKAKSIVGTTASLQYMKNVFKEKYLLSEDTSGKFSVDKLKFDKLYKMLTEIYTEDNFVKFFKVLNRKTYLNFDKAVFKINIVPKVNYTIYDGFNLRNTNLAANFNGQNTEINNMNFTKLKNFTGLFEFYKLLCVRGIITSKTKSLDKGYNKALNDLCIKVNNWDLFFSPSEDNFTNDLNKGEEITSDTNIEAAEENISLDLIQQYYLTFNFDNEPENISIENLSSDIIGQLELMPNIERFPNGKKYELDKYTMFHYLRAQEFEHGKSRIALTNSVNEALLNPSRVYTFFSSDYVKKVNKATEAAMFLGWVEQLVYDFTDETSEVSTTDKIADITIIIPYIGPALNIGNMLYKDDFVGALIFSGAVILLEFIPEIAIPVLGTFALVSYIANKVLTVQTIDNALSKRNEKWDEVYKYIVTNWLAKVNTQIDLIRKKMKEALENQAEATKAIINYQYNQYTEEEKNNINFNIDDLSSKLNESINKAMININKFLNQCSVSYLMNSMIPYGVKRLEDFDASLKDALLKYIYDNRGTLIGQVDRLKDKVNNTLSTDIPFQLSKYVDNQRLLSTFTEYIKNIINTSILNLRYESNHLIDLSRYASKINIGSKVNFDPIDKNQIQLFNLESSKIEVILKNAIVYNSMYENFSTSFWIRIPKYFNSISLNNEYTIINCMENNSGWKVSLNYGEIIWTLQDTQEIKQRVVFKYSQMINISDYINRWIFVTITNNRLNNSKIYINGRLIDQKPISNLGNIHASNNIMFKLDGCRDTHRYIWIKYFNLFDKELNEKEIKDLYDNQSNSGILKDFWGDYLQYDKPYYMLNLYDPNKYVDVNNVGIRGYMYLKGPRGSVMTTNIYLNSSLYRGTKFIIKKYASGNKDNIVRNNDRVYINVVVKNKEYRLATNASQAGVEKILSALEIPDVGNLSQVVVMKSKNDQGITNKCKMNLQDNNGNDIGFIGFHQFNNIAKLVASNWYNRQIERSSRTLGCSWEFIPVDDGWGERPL
Assay: BoNT/A light chain protease inhibitors, biochemical, multiplex microsphere flow cytometry, validation set (AID 588460)
Settings: at 10 µM, active compounds read high

| Compound | inhibition |
| --- | --- |
| CCN(CC)CC(=O)Nc1c(C)cccc1C | 0.5% and -2.3% |
| Cc1cc(OC(C(=O)O)c2ccccc2)c2c(C)c(Cc3ccccc3)c(=O)oc2c1 (stereo not drawn) | -0.1% |
| CN1CCCC(OC(=O)c2ccc3c(c2)OCCO3)C1 (stereo not drawn) | 0.8% |
| c1cc(-c2ccncc2)ccn1 | -1.9% |
| CCn1ccnc1CN(C)Cc1cn(-c2cccc(C)c2)nc1-c1cccc(F)c1 | -0.3% |
| CCCCCCCCNC(C)C(O)c1ccc(SC(C)C)cc1 (stereo not drawn) | -1.5% |
| CCC(=O)Oc1ccc(C(=O)Nc2ccc([N+](=O)[O-])cc2)cc1 | -0.2% |
| Cc1ccc2[nH]c3c(=O)n(CCCN4CCN(C)CC4)cnc3c2c1 | -1% |
| CCN(CC)CC#CCOC(=O)C(O)(c1ccccc1)C1CCCCC1 (stereo not drawn) | 0.6% |
| CN(C)c1nc(N(C)C)nc(N(C)C)n1 | 2.6% |
| Nc1cccc2nc3ccccc3cc12 | 2.3% |
| CN1CCN2c3ccccc3Cc3ccccc3C2C1 (stereo not drawn) | 0.5% |
| CC1(C)CC(=O)C(C(=O)CCCCC(=O)C2C(=O)CC(C)(C)CC2=O)C(=O)C1 | 0.8% |
| O=C1CCCN1CCCn1cnc2c([nH]c3ccc(F)cc32)c1=O | -0.3% |
| CC(=O)[C@H]1CC[C@H]2[C@@H]3CCC4=CC(=O)CC[C@]4(C)[C@H]3[C@H](O)C[C@]12C | -1.3% |
| CCOc1ccc(C(NC(C)=O)c2ccc(OC)c(OC)c2)cc1 (stereo not drawn) | -0.9% |
| CCC1(c2ccccc2)C(=O)NCNC1=O | -0.9% |
| Cc1c(Cc2ccccc2)c(=O)oc2c(CN(C)C)c(O)c(Cl)cc12 | -0.6% |
| COC(=O)C1=NN(C(=O)c2cccc(Br)c2)C(O)(c2ccc(Cl)cc2)C1 (stereo not drawn) | -0.5% |
| Cc1ccc(/C(=C\CN2CCCC2)c2ccccn2)cc1 | 0.3% |

| Compound | inhibition |
| --- | --- |
| CC1(C)S[C@@H]2[C@H](NC(=O)Cc3ccccc3)C(=O)N2[C@H]1C(=O)O | 1.7% |
| O=C(O)c1cc2cc(F)ccc2[nH]1 | 2.4% |
| CN(C(=O)C(Cl)Cl)c1ccc(OC(=O)c2ccco2)cc1 | 0.7% |
| CC(N=C(NC#N)Nc1ccncc1)C(C)(C)C (stereo not drawn) | 2.3% |
| CC(=O)Nc1ccc(S(=O)(=O)c2ccc(N)cc2)cc1 | -0.4% |
| COc1ccccc1OCC(=O)O | -0.9% |
| CNCCC(Oc1ccc(C(F)(F)F)cc1)c1ccccc1 (stereo not drawn) | 0.6% |
| Nc1ncnc2c1ncn2C1OC(CO)C(O)C1O (stereo not drawn) | -0.2% |
| C#C[C@]1(O)CC[C@H]2[C@@H]3CCC4=CC(=O)CC[C@@H]4[C@H]3CC[C@@]21CC | -1.3% |
| COc1cccc(NC(=O)C2CC(=O)OC23CCOC(C)(C)C3)c1 (stereo not drawn) | -1.3% |
| CCOc1ccc(N2C(=O)CC(NCCNc3ccc([N+](=O)[O-])cn3)C2=O)cc1 (stereo not drawn) | 1.6% |
| C=CCc1ccc(OCC(O)COc2ccc(CC=C)cc2OC)c(OC)c1 | -0.2% |
| C/C(NC(=O)c1cccs1)=C1\C(=O)C[C@@H]2[C@H]1C2(C)C | 0.5% |
| N=c1c[n+](N2CCOCC2)[n-]o1 | 0.1% |
| COc1cc2c(cc1OC)-c1cc(OCc3ccccc3Cl)nc(=O)n1CC2 | 0.1% |
| CNC[C@H](O)c1cccc(O)c1 | 2.2% |
| O=C(CN1C(=O)c2ccccc2C1=O)Nc1cccc([N+](=O)[O-])c1 | -0.9% |
| CC1(C)CC(=O)c2cn3c(nc2C1)nc1ccccc13 | -0.2% |
| COc1cc2c(cc1OC)C(c1cc(OC)c(OC)c(OC)c1)NCC2 (stereo not drawn) | -0.2% |
